# According to article PMC12136788:
# The full ranking holds about 5,800 sequences; the median of “enrichment r” is about 0.68, and the highest 2% start at about 11. What follows is part of a selection rich in the highest values, with near analogues and random picks from the rest.
# T1: UNK ZnF1-6 (called full-length) (human, UniProt Q9C0B0 30-357)
# T1 sequence: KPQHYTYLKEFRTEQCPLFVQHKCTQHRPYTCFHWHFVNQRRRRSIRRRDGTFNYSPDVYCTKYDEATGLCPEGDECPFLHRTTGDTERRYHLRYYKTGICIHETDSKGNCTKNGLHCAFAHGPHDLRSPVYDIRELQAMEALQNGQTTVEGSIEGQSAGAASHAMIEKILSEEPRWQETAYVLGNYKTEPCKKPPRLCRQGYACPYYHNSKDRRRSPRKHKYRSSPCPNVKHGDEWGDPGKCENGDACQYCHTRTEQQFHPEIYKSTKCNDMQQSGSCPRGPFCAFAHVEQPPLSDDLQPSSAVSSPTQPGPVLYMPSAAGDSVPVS
# B1: chr7:158693335:158693439:-|CDS|ENSG00000146918|unk|total|mutant (ssRNA)
# RNA: GGGAGUUCUACAGUCCGACGAUCAAGGAAACAGAAAGAAGAAUUAUGGCAAAGGCUGAAGAAUUUAUUGACAGAUGUGUUGUCCGAAAGCCCAGUGGAUGGGUGGCAGGCCGUGGAAGCCCAGGGUGAAGACAAUAUGGAAACCAACAGAGGAUUGAGCAUCA
# B2: chr12:107752058:107752159:-|CDS|ENSG00000110851|unk|FALSE|unique (ssRNA)
# RNA: GGGAGUUCUACAGUCCGACGAUCUAACUCUAUAAAUGUUGAUGGUAAUACAGCAUUAUCUAUCACCAAUAACCCUUCAGCACUAGAUCCCUAUCAGUCCAAUGGAAAUGUUGGAUUAGAACCAGGCAUUGUUUCAAUAGACUCCAACAGAGGAUUGAGCAUCA
# B3: chr2:165880514:165880799:-|CDS|ENSG00000123607|control|control|control (ssRNA)
# RNA: GGGAGUUCUACAGUCCGACGAUCGAUGGCAUGGAAAUAUAGCAAUCGGACAAAUCCGGCAGUAGGUGAGUUUGGCAAUCACCUAGAUUUUUCACAGAAAAAUUAUGUUGUAUUUAUUAAUUUUCAUUUAAAUGCAUUUGAUUUCAACAGAGGAUUGAGCAUCA
# B4: chr19:38730201:38730298:+|3pUTR|ENSG00000130402|msi1_unk|FALSE|overlapping (ssRNA)
# RNA: GGGAGUUCUACAGUCCGACGAUCCAGAGAAUUACUAUUUACUUUAUUAACUUACGGAUUUAUUAUAUAAAUAUAUAUUCACCUAGCAACAUAUCUCUGCCGUCUCUCCUGCUCUCAUAAUGAAGACAUAGCCGAUUCUCUGCCCAACAGAGGAUUGAGCAUCA
# B5: chr3:58425360:58425463:+|3pUTR|ENSG00000168297|unk|FALSE|unique (ssRNA)
# RNA: GGGAGUUCUACAGUCCGACGAUCAGACAGCUCCUAGAAACAUUCCUCUUACAGUUCAUUUCUCUAAAGCAUUUUCUGAUUCUUAGAUAACUCCAAUUUUUGCUACCUUUAUCUUAGACAUUAACACUAUAGCCCAAAGCAUAGCAACAGAGGAUUGAGCAUCA
# B6: ENSG00000136451:be:win_1351|CDS|ENSG00000136451|bound_else_gene|NA|bound_elsewhere_windowed (ssRNA)
# RNA: GGGAGUUCUACAGUCCGACGAUCCCAUUAUCCAUGACCUCUCCUUUAACACUCACUACCCCAGUCAACCUCCCCACCCCCGUCACUGCCCCAGUGAAUAUAGCACACCCUGUCACCAUCACAUCUCCAAUGAAUCUACCCACACAACAGAGGAUUGAGCAUCA
# B7: chr7:158734047:158734148:-|3pUTR|ENSG00000117868|msi1_unk|FALSE|overlapping (ssRNA)
# RNA: GGGAGUUCUACAGUCCGACGAUCCUACCCGGAACACACCCUCUCACAGACGUACCAAUGUUAUUUUUAUAAUUUCAUGGAUUUAGUUAUACAUACCUUAAUAGUUUUAUAAAAUUGUUGACAUUUCAGGCAAAUUUGGCCAAUCAACAGAGGAUUGAGCAUCA
# Molecular target: T1, UNK ZnF1-6 (called full-length)
# Experiment: nsRBNS (natural sequence RNA bind-n-seq); RBNS binding buffer (assumed for nsRBNS): 25 mM Tris pH 7.5, 150 mM KCl, 3 mM MgCl2, 0.01% Triton X-100, 500 ug/ml BSA, 20 U/ml SUPERase-In, 4 C; UNK is unkempt and MSI1 is Musashi-1; names of the RNAs are library labels; protein concentration not given here; high values mean tight binding
row,Binder,binding signal [enrichment R]
1,B1,1
2,B2,0.391
3,B3,0.541
4,B4,20.4
5,B5,3.62
6,B6,1.83
7,B7,33.1
